EP2 mod = modulates human prostaglandin E2 receptor EP2 signaling; P43116; EP2-expressing cells, cAMP HTRF FRET, PGE2 co-stimulation; induction, % at 25 µM; 260,000 tested, 0.83% active; AID 940;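 active = compounds whose cAMP rise, as percent of the full-agonist control response, exceeds 60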;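 also: rat C6 glioma line stably carrying human EP2 under a CMV promoter; the protocol text gives 20 µM as final concentration; 100% = response of wells given 1 µM PGE2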
Target sequence (P43116 whole entry, looked up): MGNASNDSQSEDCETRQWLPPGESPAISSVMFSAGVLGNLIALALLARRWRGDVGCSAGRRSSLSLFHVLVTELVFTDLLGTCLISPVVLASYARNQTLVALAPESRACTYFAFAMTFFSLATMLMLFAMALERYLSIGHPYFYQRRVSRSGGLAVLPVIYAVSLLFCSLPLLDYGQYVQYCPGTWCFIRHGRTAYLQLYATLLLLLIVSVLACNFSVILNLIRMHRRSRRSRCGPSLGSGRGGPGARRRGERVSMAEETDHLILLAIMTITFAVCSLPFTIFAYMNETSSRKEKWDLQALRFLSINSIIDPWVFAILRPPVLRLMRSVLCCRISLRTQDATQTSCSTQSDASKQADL
HSV augment = HSV replication enhancement. 220,000 tested, 0.005% active. AID 1956. maximum fold increase. HSV replication augmentation in cells, fold increase; in the data active = maximum fold increase above about 1.5; inconclusive = no clear call, values can overlap the other calls; tested in PC3 cells
EP2 antag = blocks the human prostaglandin E2 receptor EP2; P43116; C6 glioma cells expressing human EP2, cAMP TR-FRET; cells stimulated with saturating PGE2; inhibition, % at 25 µM; 260,000 tested, 0.52% active; AID 1422;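 active = percent inhibition above 40 after rounding to a whole number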;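 also: rat C6 glioma host cells with rolipram phosphodiesterase inhibitor present; the protocol text gives 20 µM as final concentration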
Furin inh = blocks human furin protease activity; purified furin, fluorogenic substrate cleavage; inhibition, % at 20 µM or 30 µM; 220,000 tested, 0.061% active; in the data active = inhibition above about 25%
Wee1 stabilizer = human Wee1 degradation inhibition, primary screen | AID 1321 | reporter increase, % at 5 µM | HeLa Luc-Wee1K328M stability, luciferase luminescence; 100% = proteasome inhibitor MG132 effect | P30291 | 220,000 tested, 1.2% active;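 active = activation above the mean of all tested compounds plus 3 SD, set per screening run, cut at about 8.8% in these data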;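 also: cells exposed to compound for 20 h before luminescence read; 0% = DMSO alone and 100% = MG132 at 30 µM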
p47phox inh = inhibitors of human p47phox binding | P14598 | p47phox/p22phox peptide binding, fluorescence polarization, 2 h | inhibition, % at 24.7 µM | 220,000 tested, 0.53% active | AID 1274;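 active = inhibition above about 30%, limit read from the data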;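 also: 0% = p47phox with labelled peptide and 100% = labelled peptide alone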
* hit, by the source's call; i = inactive; ? = inconclusive; . = no result given. Hits are enriched below; roughly 2.8% of the tested compounds scored in any of these assays.

SMILES	EP2 mod	HSV augment	EP2 antag	Furin inh	Wee1 stabilizer	p47phox inh
CCOc1cc(NC(=S)NC)c(OCC)cc1NC(=O)c1ccco1	-15.8	i	7.2	-16.7	-0.4	-15.6
COc1ccc(N=c2ssnc2Cl)cc1	-72.4	i	75.8*	-10.3	-1.6	12.6
Cc1sc2nc(C3CC3)nc(SCC(=O)Nc3ccc(N(C)C)cc3)c2c1C	65.2*	.	16.1	.	.	.
COC(=O)C1=C(C)N(c2ccc(F)cc2)CC1=O	22.5	.	4.8	.	.	.
CN1CCc2nc(SCC(=O)Nc3ccc(F)cc3)c(C#N)cc2C1	8.2	i	15.8	-21.9	-0.8	36.8*
Cc1ccc(N2C(=O)c3n[nH]c(C)c3C2c2ccco2)cc1 (centres undefined)	7.9	i	7.4	-20.1	2.6	46.4*
O=C(C1CCCC1)N1CCC[C@H]1Cn1nc(-c2ccc3c(c2)OCCO3)ccc1=O	-9.1	.	11.2	.	.	.
Cc1ccc(NC(=S)Nc2cccc(-c3n[nH]c(=S)o3)c2)cc1	-24.2	i	41.7*	-7.7	2.0	-35.4
COc1cc(S(=O)(=O)N(Cc2ccc(C)cc2)Cc2ccco2)ccc1-n1cnnn1	26.3	i	2.2	-19.9	-1.6	-1.9
CCOC(=O)C1CCN(C(=O)Nc2ccc(OCc3ccccc3)cc2)CC1	-4.9	i	6.8	-8.6	1.8	43.5*
Clc1ccccc1-c1nnc(-c2cccs2)o1	-6.5	i	9.5	-40.1	10.2*	6.7
Cc1cccc(-c2nnc3n2N=C(c2ccccc2)CS3)c1	63.3*	i	5.5	-21.8	0.0	-3.0
O=C(Cn1nc(-c2ccc3c(c2)OCCO3)ccc1=O)Nc1ccc(C(=O)NC2CC2)cc1	20.7	.	9.9	.	.	.
Cc1cccc2cc(C(c3nnnn3Cc3ccccc3)N3CCN(C)CC3)c(=O)[nH]c12 (centres undefined)	-10.5	i	1.3	-11.9	-1.2	-8.4
Cc1cccc2cc(C(c3nnnn3Cc3ccc(F)cc3)N3CCCCCC3)c(=O)[nH]c12 (centres undefined)	67.2*	.	22.2	.	.	.
CCCn1c(SCC(=O)Nc2ccc(Cl)cc2)nc2c1c(=O)n(C)c(=O)n2C	-9.9	.	7.0	.	.	.
O=C(O)c1cc(-c2cccc([N+](=O)[O-])c2)nc2ccccc12	4.8	i	4.9	-11.1	-1.9	-11.8
Cc1ccccc1NN=Nc1nc2c([nH]1)c(=O)n(C)c(=O)n2C	0.1	i	5.5	-20.1	12.0*	0.9
O=C(NCCN1CCOCC1)C1CC(c2ccc(Cl)cc2)=NO1 (centres undefined)	1.0	.	9.8	.	.	.
O=C1c2ccccc2-c2ccc(N=[N+]([O-])c3ccc4c(c3)C(=O)c3ccccc3-4)cc21	-0.3	.	51.3*	.	.	.
COc1ccccc1NC(=O)c1c(N=Cc2c(O)ccc3ccccc23)cnn1C	-22.2	i	10.4	-15.4	9.0*	-19.9
Cc1ccc(COc2ccc(C)nc2[N+](=O)[O-])cc1	-39.1	i	0.7	-20.4	8.8*	5.4
CC(C)CN(/C=N/c1sc2c(c1C#N)CCCCC2)CC(C)C	2.9	.	.	-12.5	4.3	-10.2
COc1ccccc1CNC(=O)CN1CCC(c2ccc3c(c2)OCO3)CC1	-36.8	.	5.0	.	.	.
CCc1ccc2[nH]c(=O)c(CN(CC3CCCO3)C(=S)NCc3ccccc3)cc2c1 (centres undefined)	65.9*	.	12.3	.	.	.
SMILES	EP2 mod	HSV augment	EP2 antag	Furin inh	Wee1 stabilizer	p47phox inh
Cc1cc2cc3c(cc2n2c(=O)n(CC(=O)N4CCCCC4)nc12)OCO3	-0.7	.	.	.	.	.
CC(C)Sc1nc2c(c(=O)n(C)c(=O)n2C)n1Cc1ccccc1Cl	61.7*	.	4.0	.	.	.
COc1ccc(S(=O)(=O)N2c3ccccc3OCC2C(C)(C)C)cc1 (centres undefined)	62.2*	.	4.3	-19.4	-0.3	-4.2
O=C(Cc1ccccc1)NCC1CCCO1 (centres undefined)	2.6	i	9.1	-13.4	10.2*	-10.8
CC(O)CNCc1ccc2c(c1)OCO2 (centres undefined)	-30.9	.	9.5	.	.	.
COc1cc(Cl)c(S(=O)(=O)N2CCc3ccccc32)cc1Cl	-38.2	.	11.4	.	.	.
CCOC(=O)c1sc2ccccc2c1OC(=O)c1ccccc1	64.8*	i	11.6	-14.8	-1.2	-7.9
C/C(=N/NC(=O)c1ccc(O)cc1)c1cccc([N+](=O)[O-])c1	-18.0	i	7.4	-15.2	1.9	-20.8
c1ccc(Nc2nc(-c3cccs3)cs2)nc1	-9.1	i	13.4	-24.1	9.8*	-6.0
COc1cc(CN(Cc2ccccn2)C2CC(C)(C)NC(C)(C)C2)cc(OC)c1O	-4.2	.	5.0	.	.	.
O=C(Nc1ccc(N2CCN(C(=O)c3ccccc3)CC2)c(Cl)c1)c1ccc(Br)o1	-33.8	i	14.3	0.9	0.4	-15.2
Cn1c(=O)c2[nH]c(COCc3nc4c([nH]3)c(=O)n(C)c(=O)n4C)nc2n(C)c1=O	15.3	.	38.0	.	.	.
Oc1ccc(-c2nc3ccc4ccccc4c3c3c2CCC3)cc1O	10.1	i	8.4	-7.0	9.5*	-16.0
O=C(CSc1ncc(-c2ccccc2)[nH]1)Nc1ccccc1	-33.8	i	8.3	-19.4	-1.9	33.3*
Nc1ccc(C(=O)Nc2nc3ccc(Cl)cc3s2)cc1	-97.3	.	24.2	.	.	.
COc1ccc(C2=NN(Cc3c(F)cccc3Cl)C(=O)CC2)cc1	63.4*	i	8.6	-25.7	-2.9	-13.9
COC(=O)Sc1nnc(-c2ccc(Br)cc2)o1	33.9	i	45.2*	-26.9	-1.0	-17.6
O=C(Nc1cccc([N+](=O)[O-])c1)C1C2CC/C=C\CCC21 (centres undefined)	-66.4	i	19.7	-10.4	-2.6	137.6*
COc1cc(N=c2ssnc2Cl)cc(OC)c1OC	-40.0	i	129.5*	-5.4	2.7	1.0
O=C1C2=C(Nc3cc([N+](=O)[O-])ccc3N2)O[C@H]1c1ccc([C@H]2OC3=C(Nc4ccc([N+](=O)[O-])cc4N3)C2=O)cc1	-24.4	.	58.0*	.	.	.
Nc1nc2c(Cl)c(Cl)ccc2s1	-83.9	.	60.5*	.	.	.
N/C(=N\OC(=O)c1ccccc1Cl)c1ccccc1	10.6	i	5.4	-13.8	-0.8	-15.8
CCN(CC)S(=O)(=O)c1cc(NC(=O)CN2C(=O)NC3(CCCc4ccccc43)C2=O)ccc1C (centres undefined)	-11.4	i	11.1	-29.5	0.3	-17.1
CN1OC2C(=O)N(c3ccccc3)C(=O)C2C1c1ccc(F)cc1 (centres undefined)	23.2	i	5.0	-13.4	16.7*	-3.0
O=c1cnnc(N/N=C/c2c[nH]c3ccccc23)[nH]1	-13.1	i	14.1	-14.8	-1.0	99.4*
